Results as given in PubChem BioAssay.
Values joined by “and” are separate entries in the source; they are usually repeats but may differ in a detail not shown here. Equal values may be shown once. The list shows a part of the results. Active and inactive are the calls of the source.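 Rule for the calls, unless noted: active = mean inhibition over 43.08%, the solvent-only control mean plus 3 SD; inactive = the rest.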

Legend:
[1] = target: Nuclear receptor coactivator 3 (Homo sapiens) (UniProt Q9Y6Q9); test: NCOA3 GAL4-fusion reporter inhibition – cell-based, luminescence, quadruplicate, confirmation (AID 588792); details: HEK293 GAL4-SRC3 luciferase reporter, at 3.6 µM, hits give high values;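 note: 0% = DMSO treated cells and 100% = gossypol at 36 µM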
[2] = tested on: transactivating tegument protein VP16 (Human herpesvirus 1), Gal4-VP16 luciferase reporter; test: repression of VP16-driven luciferase reporter – cell-based, luminescence, high throughput, counter-screen for SRC3 inhibitor project (AID 588794; in the data active = inhibition above about 30%); details: mammalian cells, at 3.6 µM, hits give high values
[3] = target: Nuclear receptor coactivator 1 (Homo sapiens) (UniProt Q15788); test: NCOA1 GAL4-fusion reporter inhibition – cell-based, luminescence, quadruplicate, confirmation (AID 588820;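 active = mean inhibition above 46.68%, the untreated control wells mean plus 3 SD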;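 note: 0% = DMSO wells and 100% = gossypol 36 µM treated wells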); details: HEK293 GAL4-SRC1 luciferase reporter, at 3.6 µM, hits give high values
[4] = repression of VP16-driven luciferase reporter – cell-based, luminescence, high throughput, counter-screen for SRC1 inhibitor project (AID 588824; in the data active = inhibition above about 25%); details: cell-based VP16 transactivation luciferase luminescence; at 3.6 µM; hits give high values
[5] = StAR promoter reporter inhibitors, counter-screen for LRH-1 inverse agonist project, cell-based, luminescence, high throughput (AID 651611; in the data active = inhibition above about 28%); details: StAR promoter luciferase reporter counterscreen, at 3.6 µM, hits give high values
[6] = target: Nuclear receptor subfamily 5 group A member 2 (Homo sapiens) (UniProt O00482); test: NR5A2 activity suppression in reporter cells – cell-based, luminescence, confirmation (AID 651613; in the data active = inhibition above about 42%;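 note: HEK293T cells co-transfected with LRH-1 and StAR promoter luciferase reporter; 0% = vehicle wells and 100% = parental cells lacking receptor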); details: cell-based LRH-1 luciferase reporter, inverse agonism; at 3.6 µM; hits give high values
[7] = target: Steroidogenic factor 1 (Homo sapiens) (UniProt Q13285); test: inverse agonism at SF1 nuclear receptor – cell-based, luminescence, high throughput, counter-screen for LRH-1 inverse agonist project (AID 651614; in the data active = inhibition above about 44%;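 note: cells cotransfected with StAR promoter reporter and SF1 expression vector; 0% = vehicle on cells with receptor and 100% = vehicle on cells lacking receptor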); details: cell-based SF1 luciferase reporter, at 3.6 µM, hits give high values
[8] = compounds suppressing VP16-driven luciferase signal – cell-based, luminescence, high throughput, counter-screen for LRH-1 inverse agonist project (AID 651615; in the data active = inhibition above about 33%); details: Gal4-VP16 luciferase reporter cells, at 3.6 µM, hits give high values
[9] = tested on: transactivating tegument protein VP16 (Human herpesvirus 1); test: compounds suppressing VP16-driven luciferase signal – cell-based, luminescence, single concentration, counter-screen for SRC2 inhibitor project (AID 652007; in the data active = inhibition above about 36%); details: cell-based VP16 transactivation luciferase reporter, at 8.9 µM, hits give high values
[10] = target: Nuclear receptor coactivator 2 (Homo sapiens) (UniProt Q15596); test: inhibition of GAL4-SRC2 driven luciferase expression – cell-based, luminescence, HEK293, triplicate, confirmation (AID 652008;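 active = mean inhibition above 46.5%, the solvent-only control mean plus 3 SD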;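 note: 0% = DMSO-treated cells and 100% = Gossypol at 36 µM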); details: HEK293 GAL4-SRC2 luciferase reporter, at 8.9 µM, hits give high values
[11] = VP16-driven transactivation reporter suppression – cell-based, luminescence, HEK293, counter-screen for COUP-TFII antagonist project (AID 687007; in the data active = inhibition above about 13%); details: HEK293 Gal4-VP16 luciferase reporter, at 8.5 µM, hits give high values
[12] = target: COUP transcription factor 2 (Homo sapiens) (UniProt P24468); test: retest of COUP-TFII reporter suppressors – cell-based, luciferase reporter, HEK293, triplicate, confirmation (AID 687008;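 active = mean inhibition over three repeats above a set limit taken from the earlier primary screen, cut at about 38% in these data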;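 note: 100% = cells given the luciferase reporter alone without the COUP-TF2 vector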); details: HEK293 NGFI-A luciferase reporter, luminescence; at 8.5 µM; hits give high values

Measured: inhibition

Nuclear receptor coactivator 2 (Homo sapiens), sequence (Q15596 whole entry, looked up, the tested form may be a part): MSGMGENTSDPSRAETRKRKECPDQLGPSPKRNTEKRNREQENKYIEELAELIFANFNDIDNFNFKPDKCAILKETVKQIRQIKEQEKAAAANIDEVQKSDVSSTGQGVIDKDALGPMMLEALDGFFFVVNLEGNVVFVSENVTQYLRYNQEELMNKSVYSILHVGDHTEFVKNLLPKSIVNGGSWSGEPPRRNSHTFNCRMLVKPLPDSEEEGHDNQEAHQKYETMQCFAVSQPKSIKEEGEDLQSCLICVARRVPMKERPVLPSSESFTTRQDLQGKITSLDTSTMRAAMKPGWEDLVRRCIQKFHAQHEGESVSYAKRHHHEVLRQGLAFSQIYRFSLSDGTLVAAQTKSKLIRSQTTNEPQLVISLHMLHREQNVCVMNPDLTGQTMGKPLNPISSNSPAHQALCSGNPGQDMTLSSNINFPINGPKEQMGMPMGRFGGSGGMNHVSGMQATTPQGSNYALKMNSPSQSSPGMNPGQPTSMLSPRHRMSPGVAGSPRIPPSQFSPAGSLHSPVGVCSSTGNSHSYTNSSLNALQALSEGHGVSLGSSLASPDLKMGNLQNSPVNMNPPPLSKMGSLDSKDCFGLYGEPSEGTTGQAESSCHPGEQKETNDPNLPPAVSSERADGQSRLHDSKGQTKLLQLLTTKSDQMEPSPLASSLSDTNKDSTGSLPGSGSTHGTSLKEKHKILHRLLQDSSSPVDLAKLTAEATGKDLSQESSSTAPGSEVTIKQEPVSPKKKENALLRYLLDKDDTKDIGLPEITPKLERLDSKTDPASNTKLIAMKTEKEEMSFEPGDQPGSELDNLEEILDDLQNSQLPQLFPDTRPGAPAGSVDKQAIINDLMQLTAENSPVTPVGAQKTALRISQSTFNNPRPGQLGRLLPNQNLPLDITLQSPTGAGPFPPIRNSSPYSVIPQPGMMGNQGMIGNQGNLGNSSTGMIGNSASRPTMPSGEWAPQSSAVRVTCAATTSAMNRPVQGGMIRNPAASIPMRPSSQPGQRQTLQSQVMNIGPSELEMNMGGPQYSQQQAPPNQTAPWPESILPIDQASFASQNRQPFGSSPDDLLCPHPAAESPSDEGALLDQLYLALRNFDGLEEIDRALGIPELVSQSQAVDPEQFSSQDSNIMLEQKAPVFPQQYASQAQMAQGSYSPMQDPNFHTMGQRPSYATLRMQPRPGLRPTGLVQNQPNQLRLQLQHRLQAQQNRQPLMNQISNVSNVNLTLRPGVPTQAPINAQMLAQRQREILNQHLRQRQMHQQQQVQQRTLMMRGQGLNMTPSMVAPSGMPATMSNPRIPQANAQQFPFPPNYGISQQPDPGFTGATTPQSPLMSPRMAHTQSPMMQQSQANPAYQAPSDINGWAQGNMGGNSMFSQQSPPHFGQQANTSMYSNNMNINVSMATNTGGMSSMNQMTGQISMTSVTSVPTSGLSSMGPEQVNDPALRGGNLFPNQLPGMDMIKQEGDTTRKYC
Nuclear receptor subfamily 5 group A member 2 (Homo sapiens), sequence (O00482 whole entry, looked up): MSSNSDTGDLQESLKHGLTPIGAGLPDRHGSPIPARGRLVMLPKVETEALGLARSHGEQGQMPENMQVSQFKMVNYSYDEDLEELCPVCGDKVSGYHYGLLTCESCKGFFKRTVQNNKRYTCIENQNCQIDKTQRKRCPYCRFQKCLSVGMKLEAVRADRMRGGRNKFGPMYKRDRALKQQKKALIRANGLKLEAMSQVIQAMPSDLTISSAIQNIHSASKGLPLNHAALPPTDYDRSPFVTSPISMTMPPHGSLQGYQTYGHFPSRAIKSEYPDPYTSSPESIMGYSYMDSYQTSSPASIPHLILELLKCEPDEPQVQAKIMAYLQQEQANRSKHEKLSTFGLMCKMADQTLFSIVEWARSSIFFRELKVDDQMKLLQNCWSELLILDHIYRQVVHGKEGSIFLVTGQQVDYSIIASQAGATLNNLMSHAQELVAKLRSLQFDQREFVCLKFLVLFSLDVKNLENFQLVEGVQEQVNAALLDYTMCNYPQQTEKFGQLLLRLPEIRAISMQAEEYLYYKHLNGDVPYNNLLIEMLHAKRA
Steroidogenic factor 1 (Homo sapiens), sequence (Q13285 whole entry, looked up, the tested form may be a part): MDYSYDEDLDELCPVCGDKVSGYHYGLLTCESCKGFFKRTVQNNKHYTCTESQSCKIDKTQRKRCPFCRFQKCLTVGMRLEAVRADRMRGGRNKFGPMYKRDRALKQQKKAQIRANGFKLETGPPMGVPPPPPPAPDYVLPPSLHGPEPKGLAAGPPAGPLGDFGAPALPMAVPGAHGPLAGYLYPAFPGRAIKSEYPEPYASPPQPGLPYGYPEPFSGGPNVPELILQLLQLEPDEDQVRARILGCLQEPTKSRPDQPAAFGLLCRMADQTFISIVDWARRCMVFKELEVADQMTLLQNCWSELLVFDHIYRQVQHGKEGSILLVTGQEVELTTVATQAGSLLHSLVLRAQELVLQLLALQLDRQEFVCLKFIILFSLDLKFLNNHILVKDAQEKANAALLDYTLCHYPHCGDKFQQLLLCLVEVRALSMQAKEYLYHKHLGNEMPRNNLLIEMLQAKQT
Nuclear receptor coactivator 3 (Homo sapiens), sequence (Q9Y6Q9 whole entry, looked up, the tested form may be a part): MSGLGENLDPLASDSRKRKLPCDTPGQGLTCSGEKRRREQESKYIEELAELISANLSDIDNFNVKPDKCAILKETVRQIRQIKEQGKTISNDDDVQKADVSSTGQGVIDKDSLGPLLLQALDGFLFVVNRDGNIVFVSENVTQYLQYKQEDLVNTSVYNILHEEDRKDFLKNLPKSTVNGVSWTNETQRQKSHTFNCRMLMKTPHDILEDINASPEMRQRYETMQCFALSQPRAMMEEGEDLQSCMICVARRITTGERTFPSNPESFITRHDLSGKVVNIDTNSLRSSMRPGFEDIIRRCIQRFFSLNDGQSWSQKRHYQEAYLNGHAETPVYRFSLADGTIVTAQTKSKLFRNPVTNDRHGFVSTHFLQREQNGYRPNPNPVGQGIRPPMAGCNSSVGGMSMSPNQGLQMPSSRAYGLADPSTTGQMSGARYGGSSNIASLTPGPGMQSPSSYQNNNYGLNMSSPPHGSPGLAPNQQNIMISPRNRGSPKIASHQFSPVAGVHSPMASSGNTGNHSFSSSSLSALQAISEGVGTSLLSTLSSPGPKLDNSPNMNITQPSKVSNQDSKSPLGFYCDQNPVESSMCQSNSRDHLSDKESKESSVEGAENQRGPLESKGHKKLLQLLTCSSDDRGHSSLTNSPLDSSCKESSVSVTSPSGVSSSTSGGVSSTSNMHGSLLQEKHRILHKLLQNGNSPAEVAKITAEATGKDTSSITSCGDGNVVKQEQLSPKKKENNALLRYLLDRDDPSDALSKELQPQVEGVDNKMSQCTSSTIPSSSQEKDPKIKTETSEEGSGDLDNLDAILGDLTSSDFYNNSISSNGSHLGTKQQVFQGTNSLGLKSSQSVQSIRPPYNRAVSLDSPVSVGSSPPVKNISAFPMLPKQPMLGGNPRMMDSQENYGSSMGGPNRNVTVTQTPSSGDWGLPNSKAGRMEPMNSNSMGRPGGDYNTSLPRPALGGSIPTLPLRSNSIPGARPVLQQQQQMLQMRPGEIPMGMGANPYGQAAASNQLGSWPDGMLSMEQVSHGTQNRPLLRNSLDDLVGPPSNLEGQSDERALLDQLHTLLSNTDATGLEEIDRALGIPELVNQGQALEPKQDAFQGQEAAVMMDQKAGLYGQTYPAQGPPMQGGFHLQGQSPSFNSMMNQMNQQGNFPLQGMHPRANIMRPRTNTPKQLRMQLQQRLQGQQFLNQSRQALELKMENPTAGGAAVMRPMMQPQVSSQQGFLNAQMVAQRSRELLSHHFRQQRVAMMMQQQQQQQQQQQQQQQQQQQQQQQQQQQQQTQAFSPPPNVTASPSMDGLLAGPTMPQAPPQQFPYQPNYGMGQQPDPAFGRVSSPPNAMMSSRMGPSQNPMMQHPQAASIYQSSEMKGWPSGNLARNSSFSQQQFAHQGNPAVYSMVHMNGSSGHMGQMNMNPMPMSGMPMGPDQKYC
COUP transcription factor 2 (Homo sapiens), sequence (P24468 whole entry, looked up): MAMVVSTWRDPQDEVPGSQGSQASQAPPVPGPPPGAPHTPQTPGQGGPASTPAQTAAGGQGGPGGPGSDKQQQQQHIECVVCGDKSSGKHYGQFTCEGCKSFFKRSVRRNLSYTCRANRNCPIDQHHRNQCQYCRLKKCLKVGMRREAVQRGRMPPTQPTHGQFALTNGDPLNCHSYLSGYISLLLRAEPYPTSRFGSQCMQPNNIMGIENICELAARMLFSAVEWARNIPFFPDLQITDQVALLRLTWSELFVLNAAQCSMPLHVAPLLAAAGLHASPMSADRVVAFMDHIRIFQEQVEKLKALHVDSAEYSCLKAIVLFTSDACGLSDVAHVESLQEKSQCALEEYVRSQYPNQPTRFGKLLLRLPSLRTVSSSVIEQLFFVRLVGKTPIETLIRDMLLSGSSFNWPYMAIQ

CN1CCN(c2ccc([N+](=O)[O-])c3no[n+]([O-])c23)CC1
active: [1] 98.6% | [2] 96.4% | [3] 93.7% | [4] 96% | [5] 97% | [6] 111% | [7] 98.9% | [8] 97.9%

COc1ccc(-n2nnnc2C(c2cc3ccccc3o2)N2CCC(n3c(=O)[nH]c4ccccc43)CC2)cc1 (configuration not stated)
inactive: [1] -5.69% | [2] 5.58% | [3] 0.21% | [4] 6.66% | [6] 36.4% | [10] 22.9%
active: [5] 39.6% | [7] 45.7% | [8] 35.3% | [9] 49.7%

COc1ccc(CC2NCC(O)C2OC(C)=O)cc1 (configuration not stated)
active: [1] 98.6% | [2] 96.7% | [3] 96.2% | [4] 96.6% | [5] 96.6% | [6] 111% | [7] 98.3% | [8] 96.1% | [9] 84.6% | [10] 82.5%

N#Cc1cn(C2OC(CO)C(O)C2O)c2ncnc(N)c12 (configuration not stated)
active: [1] 81.4% | [2] 91.3% | [4] 89.7% | [5] 82% | [6] 107% | [7] 94.1% | [8] 91% | [10] 48.3%
inactive: [3] -24% | [9] 30.4%

CC(=O)OC1CC(OC2C(O)CC(OC3C(O)CC(OC4CCC5(C)C(CCC6C5CCC5(C)C(C7=CC(=O)OC7)C(O)CC65O)C4)OC3C)OC2C)OC(C)C1OC1OC(CO)C(O)C(O)C1O (configuration not stated)
active: [1] 93.4% | [2] 79.7% | [4] 72.8% | [5] 97.7% | [6] 111% | [7] 99.3% | [8] 85.1% | [9] 61.8%
inactive: [3] 39.1% | [10] 13.5%

C[C@]12CCC3C(CCC4=CC(O)CC[C@@]43/C=N/O)C1(O)CCC2C1=CC(=O)OC1 (some centres not stated)
inactive: [10] 11.4%
active: [1] 95.1% | [2] 79.7% | [3] 49.1% | [4] 77.8% | [5] 94.8% | [6] 108% | [7] 97% | [8] 82.5% | [9] 63.6%

NC(=O)c1cn(C2OC(CO)C(O)C2O)c2ncnc(N)c12 (configuration not stated)
active: [1] 96.2% and 97.7% | [2] 97.7% and 97.3% | [3] 90% and 90.1% | [4] 97.9% and 96% | [5] 94.2% and 95% | [6] 109% and 110% | [7] 96.8% and 98% | [8] 95.5% and 97.3% | [9] 65% and 66.1% | [10] 67.3% and 73.3%

CCN1CCN(c2ncnc3ccc(Br)cc23)CC1
inactive: [9] 2.45% | [10] 36.7%
active: [1] 56.6% | [2] 54.3% | [3] 72.2% | [4] 44.9%

CCOc1ccc(-c2cc(C)[n+](CCN(CC)CC)c(-c3ccc(OCC)cc3)c2)cc1
active: [1] 68.1% | [2] 80.8% | [3] 67.7% | [4] 81.7% | [5] 73.6% | [6] 105% | [7] 93.8% | [8] 90% | [11] 19.5% | [12] 62%

O=C1NC2C(O)C(O)C(O)C(O)C2c2cc3c(c(O)c21)OCO3 (configuration not stated)
active: [1] 97.3% | [2] 96% | [3] 93.4% | [4] 95% | [5] 96.4% | [6] 109% | [7] 97.7% | [8] 98.6% | [9] 79.7% | [10] 75.7%

CC12CCC(O)CC1CCC1C2CCC2(C)C(C3=CC(=O)OC3)CCC12O (configuration not stated)
active: [1] 97.6% | [2] 87.9% | [3] 70.6% | [4] 87.4% | [5] 95.7% | [6] 110% | [7] 98.2% | [8] 89% | [9] 58.5%
inactive: [10] 23.6%

CC1=CC2OC3CC4OC(=O)C=CC=CC(C(C)O)OCC(O)C5(C)OC5C(=O)OCC2(CC1O)C4(C)C31CO1 (configuration not stated)
active: [1] 98.6% | [2] 96.2% | [3] 96.5% | [4] 95.1% | [5] 94.8% | [6] 108% | [7] 96.5% | [8] 96.2% | [9] 82.1% | [10] 73.5%

C[C@]12CC[C@H](O)C[C@H]1CC[C@@H]1C2CC[C@]2(C)[C@@H](C3=CC(=O)OC3)[C@@H](O)C[C@]12O (some centres not stated)
active: [1] 75.3% | [5] 87.1% | [6] 90.4% | [7] 69.9% | [8] 40.9%
inactive: [2] 21.1% | [3] -39% | [4] 12.7% | [11] -16.6% | [12] 30.9%

NC(=S)c1cn(C2OC(CO)C(O)C2O)c2ncnc(N)c12 (configuration not stated)
active: [1] 97.4% | [2] 95.9% | [3] 89.7% | [4] 96.2% | [5] 93.2% | [6] 109% | [7] 98% | [8] 97.9% | [9] 69.4% | [10] 71.6%

CC1CCOC(=O)C=CC=CC(=O)OC2CC3OC4C5OC5(C)C(O)CC4(COC(=O)C1O)C2(C)C31CO1 (configuration not stated)
active: [1] 98.8% | [2] 97.3% | [3] 97.2% | [4] 97.1% | [9] 80.4% | [10] 75.2%

C=C1C(=O)O[C@@H]2C[C@@H](C)[C@@H]3C=CC(=O)[C@@]3(C)[C@@H](O)[C@H]12
active: [2] 92.5% | [4] 91.7% | [9] 96% | [10] 93.7%
inactive: [1] 42.1%

O=C1NC2C(=CC(O)C(O)C2O)c2cc3c(c(O)c21)OCO3 (configuration not stated)
active: [1] 97.4% | [2] 96.1% | [3] 94.7% | [4] 94.7% | [5] 95.7% | [6] 109% | [7] 98% | [8] 96% | [9] 79.3% | [10] 75.6%

C[C@H]1C[C@@H](C)C(=O)[C@@H]([C@H](O)CC2CC(=O)NC(=O)C2)C1
active: [1] 96.7% | [2] 92.3% | [3] 82.3% | [4] 91.3% | [6] 110% | [7] 97.9% | [9] 63.2% | [10] 62.9%

CCC1CN2CCc3cc(OC)c(OC)cc3C2CC1CC1NCCc2c1[nH]c1ccc(O)cc21 (configuration not stated)
active: [1] 98% | [2] 96.7% | [3] 95.4% | [4] 95.9% | [5] 95.7% | [6] 110% | [7] 98.3% | [8] 98.7% | [9] 78.1% | [10] 73.4%

CC(=O)OC[C@]12CCC(C)=C[C@H]1O[C@@H]1[C@H](O)[C@@H](OC(C)=O)[C@@]2(C)[C@]12CO2
active: [1] 98.8% | [2] 97.9% | [3] 98% | [4] 97.8% | [5] 96% | [6] 109% | [7] 98% | [8] 97.1% | [9] 78.3% | [10] 73%

CC(N)C(=O)NC1C2C(=C(O)CC(O)C2O)C(=O)OC1(C)C(Cl)Cl (configuration not stated)
active: [1] 98.8% | [2] 96.8% | [3] 88.6% | [4] 96.8% | [5] 96.4% | [6] 110% | [7] 98.5% | [8] 98.3% | [9] 77.2% | [10] 74.3%

O=C1CN=C(c2ccc[nH]2)c2cc(Cl)ccc2N1
active: [1] 76% | [2] 57.9% | [3] 53.3% | [4] 57.5%
inactive: [9] 30.2% | [10] 44%

COc1ccc(C[C@H]2NC[C@H](O)[C@H]2OC(C)=O)cc1
active: [1] 98.9% | [2] 97.4% | [3] 96% | [4] 96.7% | [5] 94.4% | [6] 110% | [7] 97.7% | [8] 95.9% | [9] 79.2% | [10] 78.6%

CC(=O)OCC12CC(OC(=O)CC(C)C)C(C)=CC1OC1C(O)C(OC(C)=O)C2(C)C12CO2 (configuration not stated)
active: [1] 95.1% | [2] 91.9% | [3] 88.5% | [4] 88.9% | [5] 97% | [6] 110% | [7] 98.3% | [8] 97.8% | [9] 79.1% | [10] 75.4%

C=Cc1cc(OC)c2c(c1)c(=O)oc1c2cc(OC)c2c(O)ccc(C3OC(C)C(O)C(C)(O)C3O)c21 (configuration not stated)
inactive: [3] -23.3% | [10] -166%
active: [1] 46.1% | [2] 88.3% | [4] 88% | [9] 42.7%

COc1ccc(CC2C(=O)NC(C)C(=O)N(C)C3C(=O)N(C)C(Cc4ccc(O)c(c4)Oc4ccc(cc4)C3O)C(=O)NC(C)C(=O)NC(C)C(=O)N2C)cc1 (configuration not stated)
active: [1] 98.6% | [2] 96.7% | [3] 94.8% | [4] 95.5% | [6] 111% | [7] 98.8% | [9] 80.4% | [10] 77.1%

CC(=O)OC1CC2(O)C3CCC4CC(O)CCC4(C)C3CCC2(C)C1C1=CC(=O)OC1 (configuration not stated)
inactive: [10] 45.1%
active: [1] 95.9% | [2] 84.3% | [3] 71.4% | [4] 83.3% | [5] 96.5% | [6] 111% | [7] 98.7% | [8] 91.9% | [9] 65.2%

Cc1ccc(-c2cc(-c3ccccc3)cc(-c3ccccc3)[n+]2-c2ccccc2)cc1
active: [1] 86.4% | [2] 89.9% | [3] 67.6% | [4] 85.6% | [5] 83.6% | [6] 110% | [7] 91.4% | [8] 95.2% | [9] 70% | [10] 61.8%

Nc1ncnc2c1ccn2[C@@H]1O[C@H](CO)[C@@H](O)[C@H]1O
active: [1] 93.6% | [2] 89.5% | [3] 53.4% | [4] 86.8% | [5] 90.9% | [6] 107% | [7] 94.2% | [8] 93.6% | [9] 55.5% | [10] 58.3%

CC1OC(OC2CC(O)C3(CO)C4C(O)CC5(C)C(C6=CC(=O)OC6)CCC5(O)C4CCC3(O)C2)C(O)C(O)C1O (configuration not stated)
active: [1] 97.2% | [2] 89.1% | [3] 80.3% | [4] 87.2% | [6] 109% | [7] 96% | [8] 93.5% | [9] 70.9% | [10] 54%
